PubChem BioAssay
Calls of active or inactive are those of the source.

Columns and labels:
[1] = tested on: Human papillomavirus type 1a protein E7 (residues 44-93); assay: HPV1a E7 fragment binders on microarrays, primary screen, biochemical, small-molecule microarray, residues 44-93, 635 nm fluorescence (AID 1108); conditions: small-molecule microarray binding, fluorescence 635 nm; higher = more signal;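 also: E7 fragment applied at 1 µg/mL in TBST for 1 h at 4 C; score combines spot fluorescence with its signal to noise ratio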
[2] = modulators of HCV replicon luciferase signal, primary screen, HCV replication inhibitor project, Huh7 cells, luciferase reporter (AID 1109); conditions: 48 h, higher = more signal;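 also: huh7 hepatoma cells harbouring a luciferase neomycin HCV replicon reporter; luciferase luminescence as measure of HCV replicon replication; test concentration not given here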
[3] = target: Left-right determination factor 2 (Homo sapiens) (UniProt O00292); assay: LEFTY2 binders on small-molecule microarrays, primary screen, biochemical, small-molecule microarray, 635 nm fluorescence scan (AID 1110); conditions: LEFTY2 binding, higher = more signal
[4] = target: Calmodulin-1 (Homo sapiens) (UniProt P0DP23); assay: CALM1 binders on microarrays, EGTA buffer, profiling panel, biochemical, small-molecule microarray, Cy5-labelled CALM1 (AID 1111); conditions: Cy5-CALM1 binding fluorescence, higher = more signal;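 also: labelled calmodulin applied in Tris saline Tween buffer holding calcium plus EGTA and DTT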
[5] = target: Calmodulin-1 (Homo sapiens) (UniProt P0DP23); assay: calcium-bound CALM1 binders on microarrays, profiling panel, artefact control for SMM control-protein annotation, biochemical, small-molecule microarray, Cy5-labelled CALM1, plus calcium (AID 1112); conditions: Cy5-CALM1 binding fluorescence, higher = more signal;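 also: score merges spot fluorescence with signal to noise from triplicate slides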
[6] = small-molecule microarray binders of probe aWnt5a, primary screen, biochemical, biotinylated probe, 635/667 nm fluorescence (AID 1113); conditions: higher = more signal;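 also: score merges 667 nm fluorescence intensity with signal-to-noise per printed feature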
[7] = small-molecule microarray binders of probe aShh, primary screen, biochemical, biotinylated probe, 635/667 nm fluorescence (AID 1114); conditions: higher = more signal;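 also: probe is biotin-labelled aShh protein from a stem cell growth factor screen; measures binding of labelled protein to compounds printed on the slide; score merges feature fluorescence at 667 nm with signal-to-noise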
[8] = small-molecule microarray binders of probe aNog, primary screen, biochemical, biotinylated probe, 635/667 nm fluorescence (AID 1115); conditions: higher = more signal;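 also: probe is biotinylated aNog protein used at 0.15 µg/mL for 1 h at 4 C; z-score combines 667 nm fluorescence of each spot with its signal to noise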
[9] = target: Torsin-1A-interacting protein 1 (Homo sapiens) (UniProt Q5JTV8); assay: LAP1 binders from COS7 cell lysate, primary screen, small-molecule microarray, 635/667 nm fluorescence (AID 1116); conditions: COS7-hLAP1 lysate binding, 635 nm fluorescence, higher = more signal
[10] = target: Alpha-bungarotoxin (Bungarus multicinctus) (UniProt P60615); assay: alpha-bungarotoxin binders on microarray, profiling panel, artefact control for SMM control protein annotation, biochemical, small-molecule microarray, Alexa647 label, 635/667 nm fluorescence (AID 1117); conditions: alpha-BTX-A647 binding fluorescence, higher = more signal
Albumin (Bos taurus) = Albumin (Bos taurus) (UniProt P02769); assay: bovine serum albumin binders on microarray, profiling panel, artefact control for SMM control protein annotation, biochemical, small-molecule microarray, Alexa647 label, 635/667 nm fluorescence (AID 1118); conditions: BSA-A647 binding, fluorescence 635 nm, higher = more signal;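 also: score merges 667 nm emission intensity and signal-to-noise per printed compound spot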
[11] = small-molecule microarray binders of probe aXIP, primary screen, biochemical, NeuroSMM set, 635/667 nm fluorescence (AID 1119); conditions: higher = more signal, called active from +8 up or from −8 down;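 also: probe is the protein aXip251-270 applied at 1 µg/mL to compound-printed slides; binding of probe to printed compounds measured as 667 nm fluorescence plus signal to noise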
[12] = small-molecule binders of probe aNOTCH3, primary screen, biochemical, small-molecule microarray, 635/667 nm fluorescence (AID 1120); conditions: higher = more signal;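 also: probe is a biotin-tagged antibody raised against NOTCH3 rather than NOTCH3 protein; score merges spot fluorescence near 667 nm with spot signal to noise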
[13] = small-molecule binders of probe aNOTCH2, primary screen, biochemical, small-molecule microarray, 635/667 nm fluorescence (AID 1121); conditions: higher = more signal;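 also: score merges feature fluorescence read at 667 nm with its signal to noise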
[14] = target: Carbonic anhydrase 2 (Homo sapiens) (UniProt P00918); assay: CAII small-molecule binders, profiling panel, biochemical, small-molecule microarray, Alexa647-labelled CAII (AID 1122); conditions: CAII-A647 binding fluorescence, higher = more signal
[15] = COS7 lysate on small-molecule microarray, probe aHis, 635 nm (AID 1123); conditions: COS7 cell lysate, fluorescence, higher = more signal;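 also: z-score combines 667nm fluorescence intensity with signal-to-noise per printed compound spot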
[16] = compound binding in COS7 lysate, probe aLAP1, primary screen, cell lysate, small-molecule microarray (AID 1124); conditions: probe aLAP1, fluorescence, higher = more signal;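 also: lysate comes from COS7 cells expressing LAP1 and is applied at 0.3 µg/mL; score merges spot fluorescence near 667 nm with signal-to-noise over triplicate slides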
Sam68 (KHDRBS1) = assay: Sam68 small-molecule binders, primary screen, biochemical, small-molecule microarray, 635 nm fluorescence (AID 1125); conditions: small-molecule microarray binding, higher = more signal;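 also: score merges 667 nm channel intensity with signal to noise over triplicate slides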
[17] = tested on: Chordin-like protein 2 (CHRDL2); assay: CHRDL2 small-molecule binders, primary screen, biochemical, small-molecule microarray, 635 nm fluorescence (AID 1126); conditions: small-molecule microarray binding, fluorescence 635 nm; higher = more signal;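 also: printed compound slides probed with Chrdl2 protein at 4 µg/mL for 1 h at 4 C; score merges 667 nm emission intensity with signal to noise over three replicate slides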
[18] = target: Concanavalin-A (Canavalia ensiformis) (UniProt P02866); assay: ConA small-molecule binders, primary screen, artefact control for SMM control protein annotation, biochemical, small-molecule microarray, Alexa647 label, 635 nm (AID 1127); conditions: ConA-A647 binding fluorescence, higher = more signal;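 also: z combines 667 nm emission intensity with signal-to-noise across three replicate slides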
Concanavalin-A (Canavalia ensiformis), sequence (P02866 whole entry, looked up): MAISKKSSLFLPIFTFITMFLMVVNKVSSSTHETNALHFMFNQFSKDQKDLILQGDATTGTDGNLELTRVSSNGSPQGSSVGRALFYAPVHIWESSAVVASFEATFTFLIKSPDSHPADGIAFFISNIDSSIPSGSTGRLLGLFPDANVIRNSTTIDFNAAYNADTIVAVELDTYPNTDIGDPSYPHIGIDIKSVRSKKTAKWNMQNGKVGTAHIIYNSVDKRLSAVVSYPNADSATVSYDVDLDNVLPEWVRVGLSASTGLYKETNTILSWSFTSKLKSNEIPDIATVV

Alpha-bungarotoxin (Bungarus multicinctus), sequence (P60615 whole entry, looked up): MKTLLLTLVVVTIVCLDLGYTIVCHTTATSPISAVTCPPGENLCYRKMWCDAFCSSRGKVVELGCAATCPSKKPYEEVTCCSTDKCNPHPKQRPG
Albumin (Bos taurus), sequence (P02769 whole entry, looked up): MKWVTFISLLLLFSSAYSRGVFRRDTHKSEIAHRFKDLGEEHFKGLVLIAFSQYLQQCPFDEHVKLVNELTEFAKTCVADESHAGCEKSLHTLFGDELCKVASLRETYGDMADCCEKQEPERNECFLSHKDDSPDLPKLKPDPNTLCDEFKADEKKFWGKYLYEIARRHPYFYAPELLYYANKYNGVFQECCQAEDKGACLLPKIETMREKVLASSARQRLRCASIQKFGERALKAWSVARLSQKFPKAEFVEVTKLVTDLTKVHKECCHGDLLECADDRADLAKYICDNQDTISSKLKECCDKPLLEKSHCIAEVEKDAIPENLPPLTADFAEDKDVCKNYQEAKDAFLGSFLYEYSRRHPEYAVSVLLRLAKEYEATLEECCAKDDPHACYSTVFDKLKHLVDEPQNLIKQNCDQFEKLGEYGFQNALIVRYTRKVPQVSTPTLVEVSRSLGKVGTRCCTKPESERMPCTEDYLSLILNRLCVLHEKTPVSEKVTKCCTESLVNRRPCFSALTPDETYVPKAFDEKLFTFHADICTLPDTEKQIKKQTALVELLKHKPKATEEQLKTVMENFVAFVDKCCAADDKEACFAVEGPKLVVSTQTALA
Torsin-1A-interacting protein 1 (Homo sapiens), sequence (Q5JTV8 whole entry, looked up): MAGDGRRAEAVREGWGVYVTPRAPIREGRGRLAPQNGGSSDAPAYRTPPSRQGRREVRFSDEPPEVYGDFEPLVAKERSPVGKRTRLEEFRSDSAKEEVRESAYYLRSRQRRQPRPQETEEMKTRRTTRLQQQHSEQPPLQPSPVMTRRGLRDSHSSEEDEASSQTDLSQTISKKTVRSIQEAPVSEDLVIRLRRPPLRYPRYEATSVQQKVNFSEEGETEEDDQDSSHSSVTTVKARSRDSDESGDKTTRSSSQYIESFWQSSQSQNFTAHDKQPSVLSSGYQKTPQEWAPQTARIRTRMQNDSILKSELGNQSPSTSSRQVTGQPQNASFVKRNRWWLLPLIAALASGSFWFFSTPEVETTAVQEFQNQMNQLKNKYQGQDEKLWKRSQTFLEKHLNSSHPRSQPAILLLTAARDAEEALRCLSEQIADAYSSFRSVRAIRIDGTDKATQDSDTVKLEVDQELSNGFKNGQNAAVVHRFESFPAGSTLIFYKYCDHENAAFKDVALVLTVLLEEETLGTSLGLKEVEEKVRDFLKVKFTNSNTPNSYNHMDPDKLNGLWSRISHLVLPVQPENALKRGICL
Left-right determination factor 2 (Homo sapiens), sequence (O00292 whole entry, looked up): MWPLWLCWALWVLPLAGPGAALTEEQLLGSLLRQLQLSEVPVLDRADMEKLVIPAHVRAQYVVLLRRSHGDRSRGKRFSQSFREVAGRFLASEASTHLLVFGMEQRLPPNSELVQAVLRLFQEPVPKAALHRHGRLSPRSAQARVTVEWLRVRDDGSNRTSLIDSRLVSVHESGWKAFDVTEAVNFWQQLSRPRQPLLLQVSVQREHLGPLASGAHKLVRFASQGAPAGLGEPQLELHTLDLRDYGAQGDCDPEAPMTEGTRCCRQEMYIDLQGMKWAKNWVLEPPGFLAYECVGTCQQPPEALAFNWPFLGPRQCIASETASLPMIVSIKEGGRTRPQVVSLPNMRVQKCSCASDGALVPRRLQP

Row | SMILES | composite z-score [1] | z-score [2] | composite z-score [3] | composite z-score [4] | composite z-score [5] | composite z-score [6] | composite z-score [7] | composite z-score [8] | composite z-score [9] | composite z-score [10] | composite z-score (Albumin (Bos taurus)) | composite Z-score [11] | composite z-score [12] | composite z-score [13] | composite z-score [14] | composite z-score [15] | composite z-score [16] | composite z-score (Sam68 (KHDRBS1)) | composite z-score [17] | composite z-score [18]
1 | COC(=O)c1c(CC[C@@H](CO)NC(=O)N2CCC[C@H]2Cn2cc(Cc3ccccc3)nn2)oc(C(C)=O)c1C(=O)OC | 0.916 | 0.139 | -0.0041 | -0.128 | -0.658 | -0.0778 | -0.167 | 0.113 | 0.0411 | 0.17 | 0.0832 | -0.413 (inactive) | 0.233 | -0.133 | 0.643 | 1.33 | 0.381 | 0.694 | 0.668 | 0.488
2 | C=CCC(OC(C)=O)[C@@H]1[C@@H](N(Cc2cccc3ccccc23)C(=O)Cc2ccc(F)cc2)c2cc(OCCCO)ccc2N1C(=O)c1ccc2ccccc2n1 (stereo not given in full) | -0.829 | -0.562 | 0.226 | 0.304 | 0.398 | -0.18 | -0.123 | -0.432 | 0.0149 | 0.411 | -0.0728 | -0.486 (inactive) | -0.0125 | 0.0156 | 0.409 | 0.0549 | 0.398 | -0.301 | 0.192 | 0.483
3 | O=C(NCC(F)(F)F)[C@@H]1c2ccccc2C(=O)N(Cc2cc(F)cc(C(F)(F)F)c2)[C@H]1c1ccc(CO)cc1 | 0.463 | -0.661 | -1.53 | 0.152 | 0.712 | -0.096 | -0.0709 | -0.074 | -0.468 | -0.758 | -0.463 | 0.57 (inactive) | -0.355 | -0.0644 | 0.295 | 0.837 | -0.0879 | -0.639 | -1.11 | -0.236
4 | COc1ccc([Si](C)(C)[C@H]2[C@H](CCn3cc([C@H](O)c4ccccc4)nn3)O[C@@]3(C(=O)N(Cc4ccc(N5C(=O)c6cccc7cccc5c67)cc4)c4ccccc43)[C@@H]2C)cc1 | 0.0891 | -2.6 | -0.638 | 0.103 | 0.0758 | -0.131 | -0.154 | -0.0065 | 0.112 | 0.0628 | -0.601 | 0.389 (inactive) | -0.165 | -0.14 | 0.193 | 0.769 | 0.838 | 0.131 | -0.803 | 0.115
5 | CC(C)(C)OC(=O)CC[C@@]1(C(=O)NCc2ccccc2)N=C(c2ccc(OCCCO)cc2)O[C@@H]1c1ccccc1N=[N+]=[N-] | 0.912 | -0.339 | 0.529 | 1.15 | 0.493 | 0.112 | 0.232 | 1.9 | 0.899 | 2.1 | 0.952 | 0.399 (inactive) | 0.66 | 0.115 | 0.73 | 2.97 | 0.935 | 1.29 | 0.134 | 1.04
6 | C#CCN([C@@H](Cc1ccc(O)cc1)C(=O)OC)[C@@H](/C=C/C1CC1)[C@H](O)Cc1ccccc1 | -0.184 | -3 | -0.0906 | -0.634 | -1.04 | -0.0425 | -0.223 | -0.407 | 0.0583 | -0.0345 | -0.865 | -0.0582 (inactive) | -0.0567 | -0.172 | -0.303 | 0.071 | 0.0995 | -0.0361 | 0.523 | -0.58
7 | COC(=O)[C@@]1(Cc2ccc(F)cc2)[C@H]2c3cc(C(=O)N4CCCC4)n(CCN4CNCC4=O)c3C[C@H]2CN1C(=O)c1ccccc1 | 1.44 | -1.8 | -1 | -0.606 | -0.234 | 0.307 | 0.151 | -0.158 | 2.1 | 1.07 | 0.975 | -0.476 (inactive) | 0.323 | -0.0345 | 0.766 | 3.18 | 0.197 | 0.592 | -0.834 | 0.63
8 | CCCCC(O)C1C=CC2C(=O)N(c3ccccc3)C(=O)C2N1Nc1ccc(C(C)C)cc1 (stereo not given) | 1.41 | 0.318 | 0.154 | 1.25 | 0.304 | 0.0974 | 0.0875 | -0.503 | -0.236 | 1.06 | 0.898 | -0.535 (inactive) | 0.315 | -0.0073 | 0.712 | 2.85 | 0.201 | 1.32 | -0.408 | 1.07
9 | CCOC(=O)C[C@H]1[C@H](OC(=O)c2cc3ccccc3oc2=O)[C@@H](NC(=O)c2ccc(-c3ccccc3)cc2)c2cc(OCCCO)ccc2N1C(=O)c1ccc2ccccc2n1 | 1.38 | -0.989 | 0.48 | 0.0371 | -0.455 | -0.104 | -0.195 | -0.253 | 0.624 | 0.422 | 0.111 | 0.6 (inactive) | 0.0864 | -0.147 | 0.4 | 0.837 | 0.205 | 1.32 | 0.492 | 0.708
10 | Cc1ccc(S[C@]2(C(=O)NCCCN(C)C)CC(=O)N(C3CCCCC3)[C@@H]2c2ccc(CO)cc2)cc1 | -0.246 | -2.51 | -0.992 | -0.596 | -0.677 | -0.129 | -0.0035 | -0.255 | -0.549 | -0.123 | 0.156 | 0.0469 (inactive) | -0.182 | -0.0761 | 0.228 | -0.111 | -0.183 | -1.01 | -1.18 | -0.957
11 | [N-]=[N+]=NCc1ccccc1[C@H]1OC(c2ccc(OCCCO)cc2)=N[C@@]1(CCS(=O)(=O)c1ccccc1)C(=O)NCC(O)CO (stereo not given in full) | 1.46 | -0.157 | -0.342 | 1.42 | 0.66 | 0.143 | 0.522 | 1.59 | 1.96 | 1.66 | 0.567 | 0.652 (inactive) | 0.11 | 0.0697 | 0.736 | 3.48 | 1.04 | 1.06 | -0.0485 | 0.939
